For 14 compounds, inhibition results are on record in ChEMBL document CHEMBL3433997, “St. Jude Leishmania screening dataset” (2016).

Common to all, as to assay type: functional
The target in assay [1] is Solute carrier family 2, facilitated glucose transporter member 1 (Homo sapiens) (UniProt P11166). The assay is described as follows: ST_JUDE_LEISH: Cytotoxicity at 2uM final concentration against transgenic Leishmania Mexicana promastigotes LmGLUT1 that are glucose transport deficient and complemented with the human glucose transporter GLUT1. Activity is measured by DNA content using SYBR green in vitro.
Sequence of Solute carrier family 2, facilitated glucose transporter member 1 (Homo sapiens) (P11166 whole entry): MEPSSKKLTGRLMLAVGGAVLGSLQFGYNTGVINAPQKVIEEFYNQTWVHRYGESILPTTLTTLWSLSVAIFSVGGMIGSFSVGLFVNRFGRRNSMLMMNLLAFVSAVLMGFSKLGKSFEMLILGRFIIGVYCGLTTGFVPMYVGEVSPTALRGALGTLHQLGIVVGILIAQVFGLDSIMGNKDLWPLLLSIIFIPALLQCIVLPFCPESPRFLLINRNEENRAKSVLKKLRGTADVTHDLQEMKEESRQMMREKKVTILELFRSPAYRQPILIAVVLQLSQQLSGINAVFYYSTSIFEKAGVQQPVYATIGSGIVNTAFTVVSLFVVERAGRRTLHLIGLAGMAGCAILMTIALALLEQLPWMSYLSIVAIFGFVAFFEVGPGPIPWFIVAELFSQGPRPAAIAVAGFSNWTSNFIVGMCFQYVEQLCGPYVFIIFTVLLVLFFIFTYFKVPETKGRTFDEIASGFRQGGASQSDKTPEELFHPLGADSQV

Assay [2] concerns the target Hexose transporter 1 (Plasmodium falciparum) (UniProt O97467). The assay is described as follows: ST_JUDE_LEISH: Cytotoxicity at 2uM final concentration against transgenic Leishmania Mexicana promastigotes LmPfHT that are glucose transport deficient and complemented with the Plasmodium falciparum hexose transporter. Activity is measured by DNA content using SYBR green in vitro.

Assay [3] concerns the target Glucose transporter (Leishmania mexicana) (UniProt O61059). The assay is described as follows: ST_JUDE_LEISH: Cytotoxicity at 2uM final concentration against transgenic Leishmania Mexicana promastigotes LmGT2 that are glucose transport deficient and complemented with the L. Mexicana glucose transporter 2. Activity is measured by DNA content using SYBR green in vitro.

As to `COc1ccc(-c2ccc(CNC(=O)c3cccc(C#N)c3)c(F)c2)cc1CN1CCCN(C)CC1`, the inhibition was 0.77% in assay [1], -4.93% in assay [2] and 0.55% in assay [3].

With `CN1CCCN(Cc2cccc(-c3cccc(NC(=O)c4ccc(Cl)cc4)c3)c2)CC1`, the inhibition in assay [1] was determined as 5.97%; in assay [2], 4.21%; in assay [3], 3.68%.

On to `CN1CCC(N2CCN(Cc3ccc(-c4ccc(-c5nc6ccccc6[nH]5)s4)cc3)CC2)CC1`, for which the inhibition in assay [1] was 8.42%; in assay [2] it was 8.75%; in assay [3], 5.9%.

As for `O=C(/C=C/c1ccc(Cl)c(Cl)c1)NC1CCC(CN2CCC(c3cc4ccccc4[nH]3)CC2)CC1` (configuration not stated), the inhibition in assay [1] came to 0.13%; in assay [2], 2.67%; in assay [3] it was 1.06%.

Take `Nc1nc(N)c2cc(Cc3ccc([N+](=O)[O-])cc3)cnc2n1`: the inhibition was -2.65% in assay [1], 0.37% in assay [2] and -0.27% in assay [3].

Turning to `CCOc1cc(C2C(C(=O)OC(C)C)=C(C)NC3=C2C(=O)CC(c2ccc(Cl)cc2)C3)ccc1OC(C)=O` (configuration not stated), the figures for the inhibition in assay [1], in assay [2] and in assay [3] were 6.58%, 6.64% and 6.55%, respectively.

`Cc1ccc(Cn2nc(Cl)c(N3CCNCC3)cc2=O)cc1NC(=O)Nc1ccc(-c2ccccc2)cc1`: the inhibition in assay [1] was 1.36%; in assay [2], 5.15%; in assay [3], 6.75%.

For `Oc1ccc(-c2nc(-c3ccc4oc5ccc(-c6[nH]c(-c7ccc(O)cc7)nc6-c6ccccc6)cc5c4c3)c(-c3ccccc3)[nH]2)cc1`, the inhibition was -2.06% in assay [1], -1.28% in assay [2] and -0.47% in assay [3].

Take `COc1cc(CC2c3cc(O)c(Cl)cc3CCN2C)c(OC)cc1C` (configuration not stated): the inhibition in assay [1] came out at 3.63%; in assay [2], 4.4%; in assay [3] it was 5.31%.

Regarding `Cc1cc(F)ccc1-c1nc(Nc2ccncc2)c2ccn(C)c2n1`, the inhibition is 1.12% in assay [1], 2.6% in assay [2] and 0.38% in assay [3].

Regarding `COCCN1CCC(CN(C)CC(C)(C)c2nc(-c3ccc(Cl)c(O)c3)c(-c3ccncc3)[nH]2)CC1`, the inhibition stood at 2.73% in assay [1], 5.16% in assay [2] and 0.55% in assay [3].

With `Cc1cc(NCCC(=O)NCCOc2ccccc2)nc(NCCc2ccc(F)cc2)n1`, the inhibition in assay [1] was 2.06%; in assay [2], 0.98%; in assay [3], -2.75%.

Take `O=C(/C=C/c1ccc(Cl)c(Cl)c1)NCCCCCN1CCCN(C(=S)Nc2ccc(Cl)c(Cl)c2)CC1`: the inhibition in assay [1] was -0.53%; in assay [2], -1.2%; in assay [3], 0.13%.

In the case of `O=C(NC1CC1)c1ccc(N2CCN(Cc3ccc(Cl)cc3)CC2)nc1`, the results for the inhibition in assay [1], in assay [2] and in assay [3] were 0.06%, -0.23% and -0.4%, respectively.
